From PubChem BioAssay
Sampled rows, rich in hits. Any-hit rate of the full collection: about 14%.
Marburg entry inh: blocks Marburg virus binding to or entry into cells | Marburg virus pseudotyped entry inhibition, cell reporter | Potency, µM (top dose mostly 37.8 µM), usual class: inhibitors | 300,000 compounds, 1.8% hits; calls by dose curve; tested in HEK293 cells
HCV inhibitor: blocks hepatitis C virus. Huh7.5.1 HCVcc-Cre infection, luciferase reporter, 44 h. AID 651820. 340,000 compounds, 3.4% hits. Potency, µM (doses to about 41.8 µM), most hits filed as inhibitors
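Antiviral activity was scored by luciferase reporter output from cells infected with HCVcc-Cre (~0.5 moi) in presence of compound, 44 h infection period, cells seeded 1,000/well 4 h prior.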
Pf growth 96h: inhibits malaria parasite growth, 96 h; P. falciparum luciferase reporter growth, 96 h; Potency, µM (top dose mostly 28.7 µM), hits mostly inhibitors; 320,000 compounds, 6.9% hits; AID 504834
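Compounds incubated with erythrocytes infected by luciferase-expressing P. falciparum (2% hematocrit, 0.05% parasitemia final) for 96 hours, 37 C in 5% CO2. Growth inhibition scored as decreased luciferase luminescence.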
HCMV antiviral: human cytomegalovirus inhibition | 410,000 compounds, 4.5% hits | activity change, negative = inhibition, % at 57.5 µM | HFF cells, HCMV-luciferase reporter, 72 h; active compounds read low; in the data active = activity change below about -60%; inconclusive = no clear call, values can overlap the other calls; inactive = above about -39%
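Two compound doses tested in HFFs infected with HCMV-luciferase, MOI 1 PFU/cell, 72 h at 37C. Lysate luminescence read with OneGlo; data normalized against buffer-only and 10uM Salinomycin inhibitor controls.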
Lassa entry inh: Lassa virus entry inhibition | Lassa virus pseudotype entry inhibition, cell reporter | Potency, µM (top dose mostly 37.9 µM), hits mostly inhibitors | 300,000 compounds, 1.2% hits; calls by dose curve; tested in HEK293 cells; note: nearly all actives have a fitted effect of over 50% in size
Pf growth 48h: P. falciparum growth inhibition at 48 hours (one generation) | P. falciparum luciferase growth in erythrocytes, 48 h | Potency, µM (top dose mostly 28.7 µM), most hits filed as inhibitors | 310,000 compounds, 5.9% hits | AID 504832
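Erythrocytes infected with P. falciparum carrying an integrated firefly luciferase reporter (2% hematocrit, 0.1% parasitemia final) were exposed to compounds in RPMI 1640 with 0.5% Albumax at 37 C, 5% CO2. Growth inhibition was scored as reduced luminescence.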
Hits are given with their value; - = inactive; ? = inconclusive; . = no result shown; + = active, no number; [ ] = remark or other dose. Unless noted, calls come from the whole dose curve; as a rule, active = well fitted inhibition curve with a large enough effect; inconclusive = small, poorly fitted or top-dose-only effect, or another doubt; inactive = no such curve, though single readings can be large or run the other way.

SMILES	Marburg entry inh	HCV inhibitor	Pf growth 96h	HCMV antiviral	Lassa entry inh	Pf growth 48h
NC(=S)N/N=C1\CCSc2ccc(Cl)cc21	-	?	?	-99	-	-
O=C(Nc1nnc(-c2ccc(Cl)cc2)o1)C1CCCCC1	.	-	-	-	.	?
CCCCc1ccc(NC(=O)Cn2cnc3c2c(=O)n(C)c(=O)n3C)cc1	.	.	.	-	-	.
CCOC(=O)c1cc2c(nc1C)-c1cc(Cl)cc(Cl)c1OC2O (stereo not drawn)	.	-	4.7µM	-	.	6.6µM
COc1cc2c(cc1NC(=O)CSc1nnc(COc3ccc(Cl)cc3)n1C)oc1ccccc12	?	6.3µM	-	-	-	?
O=C(Nc1ccc(F)cc1)c1oc2ccccc2c1NC(=O)C1CCCCC1	?	.	.	-	-	.
Cc1ccc(-c2cc(C(=O)NCCc3ccccc3)c3ccccc3n2)cc1C	.	.	.	-	-	.
COc1ccc(CCNC(=O)CCn2c(=O)c3cccn3c3cccnc32)c(OC)c1OC	.	.	.	-	-	.
O=C(CSc1ccc2nnc(-c3ccccn3)n2n1)Nc1ccccc1F	-	-	-	-	-	9.3µM
CC1(C)CC(=O)c2c(Cc3ccccc3)n[nH]c2C1	-	-	-	-	-	?
Cc1cc(=O)oc2cc(OCc3cn(CC(=O)c4ccc(O)cc4)nn3)ccc12	.	.	.	.	-	.
Cc1cc(/C=C\c2ccc3cc(N(C)C)ccc3[n+]2C)c(C)n1-c1ccccc1	.	1µM	0.0033µM	.	.	0.262µM
COc1ccc(NC(=S)NC(NC(=O)c2ccccc2Cl)C(Cl)(Cl)Cl)c([N+](=O)[O-])c1 (stereo not drawn)	?	?	3.7µM	?	-	.
COc1ccc(Cc2nc3c4c(ncn3n2)Oc2c(ccc3ccccc23)C4c2ccc(OC)c(OC)c2)cc1 (stereo not drawn)	?	?	1.9µM	?	?	2.6µM
O=C(COc1ccccc1Cl)Nc1cccc(S(=O)(=O)N2CCCC2)c1	.	10µM	?	?	.	?
O=C(O)[C@@H]1C[C@H]1[C@@H](NP(=O)(c1ccccc1)c1ccccc1)c1ccccc1	-	-[8.37 µM]	-	-99	-	-
COCOc1cc(OC)ccc1C(=O)C=Cc1ccc([N+](=O)[O-])cc1	-	.	.	.	?	.
CCN(CC)C(=O)CSc1nc2c(sc(=S)n2-c2ccccc2)c(=O)n1-c1ccccc1OC	?	?	-	?	?	8.3µM
O=C1CSC2(C(=O)N(Cc3ccccc3F)c3ccccc32)N1c1ccc(F)cc1 (stereo not drawn)	.	.	.	-	-	.
COc1ccccc1NCC(O)COc1ccc(C(C)(C)C)cc1 (stereo not drawn)	?	?	-	-	-	-
O=C(Nc1cccc(NC(=O)c2sc3ccccc3c2Cl)c1)c1ccco1	?	?	?	?	-	-
Cc1cc(Cl)ccc1OCc1cc(=O)n2c3c(sc2n1)CCCC3	-	.	.	-	-	.
CC12CCC(c3nnc(SCC(=O)Nc4cccc5ccccc45)nc31)C2(C)C (stereo not drawn)	-	-	?	-	?	-
CC(CC(=O)Nc1ccc2c(c1)c(=O)n(C)n2Cc1ccc(F)cc1)c1ccccc1 (stereo not drawn)	.	.	.	-	.	.
CCn1nc(C)c(/C=C/C(=O)Nc2ccc(C)cc2C)c1C	-	-	?	-73	?	?
SMILES	Marburg entry inh	HCV inhibitor	Pf growth 96h	HCMV antiviral	Lassa entry inh	Pf growth 48h
CC(C)OC(=O)N(C)C[C@H]1OCc2cn(nn2)CCCC(=O)N([C@@H](C)CO)C[C@@H]1C	.	.	.	-	.	.
O=C(Nc1ccc2ccccc2c1)[C@@H]1C[C@H]1[C@@H](NP(=O)(c1ccccc1)c1ccccc1)c1ccccc1	-	-[8.37 µM]	?	-	?	9.3µM
CCN(CC)CCNC(=O)c1[nH]c2ccc(OCc3ccccc3)cc2c1C	?	10µM	-	?	?	?
C[C@@H]1[C@@H](c2ccccc2)c2cc3ccccc3nc2-c2nc3ccccc3cc2[C@H]1C(=O)N1CCCC1	-	.	.	.	?	.
COc1cc(C(=O)NCCNc2nc3ccc(C)cc3cc2C#N)cc(OC)c1OC	.	-	?	-	.	-
CCC(C)n1c(SCc2ccc([N+](=O)[O-])cc2)nc2ccsc2c1=O (stereo not drawn)	13µM	10µM	-	-	?	?
COc1ccc(/C=C/C(=O)c2ccc(OC)cc2OC)cc1	.	?	1.7µM	-	.	3µM
CCCCNS(=O)(=O)c1ccc(OCC(=O)N2CCN(Cc3ccc4c(c3)OCO4)CC2)cc1	.	3.2µM	10µM	-83	.	?
COc1ccccc1NC(=O)Cn1c(SCC(=O)N(C)c2ccccc2)nc2ccccc21	.	.	.	-	?	.
COc1cc2c(cc1OC)C(COc1ccc(C(C)C)cc1)N(C(=O)COc1ccccc1)CC2 (stereo not drawn)	.	.	.	-	?	.
FC(F)(F)c1cc(-c2ccccc2)nc(N2CCCCCC2)n1	-	-	-	-	-	-
O=C(CCn1c(=O)[nH]c2ccsc2c1=O)N1CCc2ccccc2C1	-	-	10µM	-	?	-
COc1ccc2c(c1)CC/C(=C\C=C\c1ccccc1OC)C2=O	-	?	?	-	?	-
Cc1cc(C)c(OCC(=O)Nc2ccccc2N2CCOCC2)c(C)c1	-	?	-	-	-	12µM
O=C(/C=C/c1cccc([N+](=O)[O-])c1)NCCSCc1ccc(Cl)cc1Cl	?	?	-	-	-	-
Cc1sc(N/N=C/c2cccs2)nc1-c1ccccc1	7.9µM	?	?	?	?	-
Cn1cccc1-c1cc(C(=O)N/N=C/c2cc(Br)ccc2O)[nH]n1	?	5µM	-	-95	?	?
Cc1c(C(=O)N(C)C)sc2c1c(=O)n(-c1ccccc1C(F)(F)F)c(=O)n2Cc1ccccc1C#N	.	.	.	-	-	.
CC(C)CC(N=Cc1c(O)c2ccccc2oc1=O)C(=O)O (stereo not drawn)	-	-	-	-	-	-
Cc1nc2cccnc2n1-c1cccc(C(=O)NCc2cccc(Cl)c2)c1	.	.	.	+	-	.
CCc1ccccc1N(C)C(=O)Cn1cnc2sc(C)c(S(=O)(=O)N3CCC(C)CC3)c2c1=O	?	.	.	-	?	.
Cc1n[nH]c(=S)n1-c1ccc(Cl)cc1	-	-	5.9µM	-	-	-
COc1ccc(CCN2C(=O)c3[nH]nc(-c4ccccc4O)c3C2c2cccc(O)c2)cc1OC (stereo not drawn)	-	?	13µM	-	?	10µM
COc1ccc(C(=O)/C=C/c2ccccc2)c(O)c1	.	?	-	-106	.	-
Cc1cc2c(cc1Cl)N(C(=O)Nc1ccc(Oc3cccnc3C)nc1)CC2	?	.	.	.	12µM	.
CCN(CC)CCNC(=O)c1cccc(NC(=O)C(=O)c2cc(Br)ccc2NC(C)=O)c1	-	-	?	-	-	10.4µM
CC1(C)Cc2c(C#N)c(SCCOc3ccccc3)nc(N3CCOCC3)c2CO1	?	?	8.3µM	-	-	12µM
O=C(NC1CCCCC1)C(c1ccccc1)n1c(=O)c(-c2cc3ccccc3[nH]2)nc2ccccc21 (stereo not drawn)	.	.	.	-	.	.
COCCN(Cc1ccco1)C(=O)c1cc2c(=O)[nH]c3ccc(C)cc3c2s1	?	.	.	-	.	.
